# SNCA viab count = GF-AFC viability counterscreen for inhibitors of alpha-synuclein gene (SNCA) expression. 150,000 tested, 0.12% active. Potency, µM (highest dose often 57.1 µM), without a hit: top-dose activity change, negative = cytotoxicity, usual class: cytotoxic. HEK-293-SNCA-luc viability, GF-AFC fluorescence, 24 h;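 further: 0% = DMSO-treated cells and -100% = medium-only wells without cells; nearly all actives have a fitted effect of over 30% in size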
#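 Cytotoxicity counterscreen: after 24 h compound treatment of genome-edited SNCA-luciferase HEK-293 cells, live-cell protease substrate GF-AFC read by fluorescence after 30 min; activity scaled between DMSO (0%) and medium-only (-100%), curves Hill-fitted.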
# SNCA expr inh = Primary qHTS assay for inhibitors of alpha-synuclein gene (SNCA) expression | HEK-293 SNCA-luciferase knock-in, luminescence, 24 h | Potency, µM (highest dose often 57.2 µM), inactives show at the top dose activity change, negative = inhibition, actives largely listed as inhibitors | 140,000 tested, 0.17% active;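 further: plate controls were DMSO cells for no effect and cell-free wells for full effect; nearly all actives have a fitted effect of over 45% in size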
# 3T3 cytotox = Cytotoxic Profiling in NIH 3T3 Cell Line of Diverse Libraries Using Quantitative High-Throughput Screening; 94,000 tested, 4.3% active; Potency, µM (titrated, usually from 96.7 µM), inactives show at the highest dose activity change, negative = cytotoxicity, hits mostly inhibitors; NIH 3T3 viability, CellTiter-Glo ATP luminescence, 48-72 h; further: nearly all actives have a fitted effect of over 55% in size
#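 Cells were seeded at 400 per well, treated with pin-transferred compound, and kept 48 or 72 hr at 37 °C before CellTiter-Glo addition and luminescence imaging of cellular ATP.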
# HEK cytotox = Cytotoxic Profiling in HEK 293 Cell Line of Diverse Libraries Using Quantitative High-Throughput Screening. HEK 293 viability, ATP luminescence (CellTiter-Glo), 48-72 h. Potency, µM (doses to about 115 µM), without a hit: top-dose activity change, negative = cytotoxicity, usual class: inhibitors. 94,000 tested, 6.6% active; further: nearly all actives have a fitted effect of over 60% in size
#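 HEK 293 cells seeded at 250 cells/well were exposed to compound for 48 or 72 hr at 37 degree Celsius. Viability taken as ATP content by CellTiter-Glo luminescence.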
# NPR1 antag = Natriuretic polypeptide receptor (hNpr1) antagonism - Primary qHTS; Atrial natriuretic peptide receptor 1 (Homo sapiens), P16066; 76,000 tested, 1.6% active; Potency, µM (series often up to 46.3 µM), inactives show at the top dose activity change, negative = inhibition, actives largely listed as inhibitors; HEK293 hNpr1 GloSensor cGMP, ANP-stimulated luminescence; AID 1347048, 2019; calls by dose curve; further: nearly all actives have a fitted effect of over 60% in size
# Target sequence (P16066 whole entry, looked up): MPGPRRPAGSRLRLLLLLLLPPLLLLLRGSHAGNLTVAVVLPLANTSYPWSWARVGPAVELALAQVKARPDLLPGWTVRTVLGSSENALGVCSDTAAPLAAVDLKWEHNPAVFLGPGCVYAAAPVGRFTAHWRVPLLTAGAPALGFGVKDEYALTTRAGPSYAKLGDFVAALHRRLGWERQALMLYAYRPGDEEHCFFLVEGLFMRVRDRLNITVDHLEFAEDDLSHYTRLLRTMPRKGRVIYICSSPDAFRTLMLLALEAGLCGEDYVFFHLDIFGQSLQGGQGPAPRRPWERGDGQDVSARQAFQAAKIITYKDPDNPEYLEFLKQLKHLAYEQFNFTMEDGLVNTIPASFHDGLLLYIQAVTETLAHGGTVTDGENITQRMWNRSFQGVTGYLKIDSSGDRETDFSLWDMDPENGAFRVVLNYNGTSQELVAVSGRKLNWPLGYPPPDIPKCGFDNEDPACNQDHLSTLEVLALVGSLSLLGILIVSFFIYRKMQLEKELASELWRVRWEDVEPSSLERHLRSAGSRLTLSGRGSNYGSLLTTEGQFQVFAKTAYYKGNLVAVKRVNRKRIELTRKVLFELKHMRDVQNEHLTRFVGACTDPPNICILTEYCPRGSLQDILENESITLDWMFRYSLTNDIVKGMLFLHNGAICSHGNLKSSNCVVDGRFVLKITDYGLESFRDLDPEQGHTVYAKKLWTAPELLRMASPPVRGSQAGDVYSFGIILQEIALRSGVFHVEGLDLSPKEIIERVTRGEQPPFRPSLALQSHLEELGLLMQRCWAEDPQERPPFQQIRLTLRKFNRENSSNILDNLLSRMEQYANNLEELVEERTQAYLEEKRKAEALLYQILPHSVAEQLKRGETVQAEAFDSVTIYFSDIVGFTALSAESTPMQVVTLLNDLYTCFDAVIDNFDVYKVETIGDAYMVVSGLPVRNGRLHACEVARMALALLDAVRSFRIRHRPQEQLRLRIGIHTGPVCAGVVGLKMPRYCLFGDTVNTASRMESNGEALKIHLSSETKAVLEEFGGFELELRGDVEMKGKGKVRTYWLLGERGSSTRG
#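 HEK293 cells stably expressing human Npr1 and cGMP GloSensor pGS-40F, loaded 2 h with 2% GloSensor reagent, given compound 30 min at room temperature. Luminescence read before and 20 min after 0.1 nM hNppA.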
# FLuc inh = Firefly luciferase inhibition profiling of diverse chemical library using quantitative high-throughput screening | Luciferin 4-monooxygenase (Photinus pyralis), P08659 | purified P. pyralis luciferase, luminescence, biochemical | Potency, µM (doses to about 115 µM), usual class: inhibitors | 76,000 tested, 2.5% active; further: nearly all actives have a fitted effect of over 65% in size
#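 Biochemical qHTS: compound (6-point titration) added to 10uM D-luciferin plus 10uM ATP in Tris acetate pH 7.5 buffer with Mg, Tween-20 and BSA, then purified enzyme at 10nM; light output imaged.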
# * = called active by the depositor; i = inactive; ? = inconclusive; · = no result shown; [ ] = remark or other dose. The list is not random: actives were taken first. Their share in the collection is about 7.4%. Unless noted, the call rests on the fitted dose curve; in most records, active means well fitted curve in the direction sought with a large enough effect; inconclusive means small, poorly fitted or top-dose-only effect, or another doubt; inactive means no such curve, though single readings can be large; an effect the other way counts as inactive or inconclusive. Unless noted, on the % scale 0 is the no-effect control and ±100 the full control effect; potency means the concentration at half of the fitted maximal effect.
SMILES,SNCA viab count,SNCA expr inh,3T3 cytotox,HEK cytotox,NPR1 antag,FLuc inh
Cc1noc2c(NCCCn3ccnc3)cc(-c3ccccc3)nc12,?,17.0%[87.6 µM],11.2µM*,?,3.4%[70.6 µM],i
Cn1ncc2c(N3CCN(S(N)(=O)=O)CC3)nc(C3CCCC3)nc21,-6.9%,-21.2%,39.8µM*,-25.4%,-1.6%,i
COc1ccccc1-c1cccc(CN2CCC(N[S+](=O)([O-])c3c(C)noc3C)CC2)c1,-9.2%,-13.3%,35.5µM*,35.5µM*,·,·
CN1CCCC2(C1)CN(Cc1cccnc1)c1ccc(C(=O)NCc3cccs3)cc12 (stereo not given),2.2%[87.6 µM],-0.7%[87.6 µM],?,?,6.1%[70.6 µM],i
Fc1ccc(C2Cn3nnc(-c4nc(-c5ccc6c(c5)OCO6)no4)c3CO2)cc1 (stereo not given),7.6%,1.3%,-15.1%,-4.5%,0.5%,i
Cc1cccc(NC(=O)N2CCC3(CC2)SCC(=O)N3Cc2ccco2)c1,-2.7%,27.2%,-24.0%,?,-7.7%,?
CN1Cc2c(cc(N3CCOCC3)nc2-c2cccc(C(F)(F)F)c2)C1=O,8.5%[87.6 µM],4.8%[87.6 µM],5.62µM*,-40.3%[172 µM],-17.4%[70.6 µM],i
COc1cccc(Nc2ncc3c(n2)C(C)(C(=O)NC2CCN(C)CC2)CC3)c1 (stereo not given),-17.0%[87.6 µM],-16.7%[87.6 µM],?,89.1µM*,-0.8%[70.6 µM],i
CCOC(=O)[C@H]1C[C@@H]2O[C@H]1[C@H]1CN(C(=O)OC)C[C@H]1[C@@H]2O,·,·,?,-24.7%,·,·
O=C(Cn1nc2c(cc1=O)CCCCC2)NCCn1ccc2c(Cl)cccc21,-4.3%,?,?,79.4µM*,-21.9%,i
O=C(NCCc1ccc(F)cc1)c1ccc2nnc(-c3cc(F)ccc3F)n2c1,-10.8%,?,?,?,·,·
Cc1ccc(C(=O)N2CCN(Cc3ccccc3-c3cccnc3)CC2)cc1,1.9%[12.5 µM],-6.6%,?,?,·,·
O=C(CCc1ccccc1)N1CCNc2cnc(Nc3cccnc3)nc2C1,1.1%[87.6 µM],-12.2%[87.6 µM],?,i,7.9%[70.6 µM],i
O=C(NC1CCCCCC1)c1nc2sccn2c1-c1ccc(F)cc1,-8.1%[87.6 µM],-22.4%[87.6 µM],?,-34.5%[172 µM],·,·
CCc1nc(NCc2cn[nH]c2-c2ccc(Cl)cc2)c2cnn(C)c2n1,0.7%,?,44.7µM*,?,-0.7%,i
COCCn1c(=O)c(C(=O)NCc2ccc(C(F)(F)F)cc2)nc2cccnc21,0.8%,-15.6%,?,?,·,·
CC1CCCN(C(=O)CN2CCCc3nc(-c4ccccc4)ncc3C2=O)C1 (stereo not given),-13.8%,6.3%,-19.3%,79.4µM*,-14.4%,i
COc1ccccc1-c1ccnc(N[C@H]2CO[C@H]3[C@@H]2OC[C@@H]3NS(=O)(=O)c2ccc(NC(C)=O)cc2)n1,-3.9%,-7.1%,?,?,?,i
Cc1cc(C)cc(NC(=O)N2CCCC(c3noc(COc4ccccc4)n3)C2)c1 (stereo not given),-2.4%[12.5 µM],1.0%,?,?,-19.2%,?
COCCCN(CCC(=O)NCCc1ccccc1)C(=O)c1cc(C)oc1C,?,19.9%,?,?,-1.8%,i
Cc1ccc(-c2noc([C@@H]3C[C@@H](O)CN3C3CCN(C)CC3)n2)cc1F,4.3%[87.6 µM],-10.4%[87.6 µM],?,?,5.5%[70.6 µM],i
O=C(CCC1CCCC1)N1CCc2c([nH]c3ccccc23)C1c1ccc(F)cc1 (stereo not given),-4.0%,-23.6%,·,·,·,·
Cc1cc(Cl)ccc1OCC(=O)N1CCC(c2n[nH]c(=O)n2-c2ccccc2)CC1,2.3%,3.3%,39.8µM*,?,7.9%,i
O=C(Nc1cccc(Cl)c1)c1nc2cccnc2n(Cc2ccccc2)c1=O,-6.3%,145.3%,-0.9%,?,·,·
CC(C)NC(=O)NCCNC(=O)c1cccc(-c2ccsc2)c1,4.9%[12.5 µM],?,?,100µM*,·,·
SMILES,SNCA viab count,SNCA expr inh,3T3 cytotox,HEK cytotox,NPR1 antag,FLuc inh
CN(C)C(=O)N1CCC(C(=O)N2CCCC2c2nc3ccncc3[nH]2)CC1 (stereo not given),3.8%,2.9%,-6.0%,-2.9%,·,·
CSc1ccccc1-c1nc(C2CCOC2)no1 (stereo not given),-11.1%,59.2%,?,-2.2%,3.2%,i
O=C(NCc1cccc(F)c1)C1CCCN(Cc2cccc(-c3ccc(F)cc3F)c2)C1 (stereo not given),?,?,35.5µM*,44.7µM*,·,·
COc1ccc(CN2C[C@H](O)C[C@H]2c2nc(-c3ccc(C)c(F)c3)no2)cc1,-2.1%[87.6 µM],113.1%[87.6 µM],?,?,7.3%[70.6 µM],35.5µM*
Cn1ncc2c(N3CCN(S(N)(=O)=O)CC3)nc(-c3cccnc3)nc21,-15.6%,-15.2%,39.8µM*,?,4.6%,i
CC1=C[C@@H](CN2CCN(c3ncccn3)CC2)[C@H](C(C)C)C[C@H]1Cc1nnc(Cc2c[nH]c3ccccc23)o1,?,-23.7%,?,44.7µM*,-0.1%,i
Cc1ccc(-n2c(C3CCN(C(=O)Cc4cccc(C)c4)CC3)n[nH]c2=O)cc1,-4.6%,11.2%,?,8.9%,0.0%,i
CCN(CC)c1ccc(-c2nc(-c3ccccn3)no2)cc1[N+](=O)[O-],-0.4%,?,·,·,·,·
CCCCCNC(=O)c1nc2cccnc2n(Cc2ccc(OC)cc2)c1=O,10.5%[12.5 µM],5.4%,?,?,·,·
N#Cc1cccc(CN2CC3(COCC(=O)N(Cc4cccc(OC(F)(F)F)c4)C3)C2)c1,-0.1%,?,28.2µM*,?,-7.1%,i
Cc1noc(C)c1S(=O)(=O)N1CCCC(CCc2ccc(F)c(F)c2)C1 (stereo not given),6.0%,19.9%,?,44.7µM*,-15.5%,i
COCCNC(=O)CC1=C2CCCCC2N(Cc2ccccc2)C1=O (stereo not given),-13.1%,-0.8%,-22.8%,-22.9%,·,·
O[C@@H]1CCC2CC1[C@@H](O)CN2Cc1ccc(-c2ccccc2)cc1 (stereo not given in full),·,·,?,79.4µM*,·,·
COc1ccc(CNC(=O)c2cc3c(n2C)CCN(Cc2ccccc2)C3)cc1OC,-19.9%,-7.6%,-26.6%,39.8µM*,?,i
